This passage reports z-score results from PubChem BioAssay.

A short description of this assay: JC-1 mitochondrial signal, unstimulated MM1S myeloma – cell-based, JC-1 fluorescence, 24 h, 100 nL compound, profiling panel (AID 1170). Also: test concentration not given here. The following applies: MM1S mitochondrial potential, higher = more signal.
Regarding `C=CCC(OC(C)=O)[C@@H]1[C@@H](N(Cc2ccc(-c3ccccc3)cc2)C(=O)Cc2ccc(OC)cc2)c2cc(OCCCO)ccc2N1C(=O)c1ccc2ccccc2n1` (stereo partly drawn), the z-score is 0.789.

`COc1ccc(C#Cc2ccc3c(c2)[C@]2(C(=O)N3)[C@H](C(=O)NC[C@H](O)c3ccccc3)[C@H]3C(=O)O[C@H](c4ccccc4)[C@H](c4ccccc4)N3[C@@H]2c2ccc(OCCO)cc2)cc1` had a z-score of -0.733.

Compound `COCCOC(=O)N1C(=O)[C@@]2(c3cc(C#CC4(O)CCCCCC4)ccc31)[C@H](C(=O)N1CCCCCCC1)[C@H]1C(=O)O[C@H](c3ccccc3)[C@H](c3ccccc3)N1[C@@H]2c1ccccc1OCCO` gave a z-score of -0.987.

The compound `COC(=O)c1ccc(OC)c(/C=C\CC(OC(C)=O)c2ccccc2)c1` (stereo not drawn) yielded a z-score of 0.0862.

As to `Cc1ccc([C@H]2C(C(=O)O)=C[C@@H](C)N2S(=O)(=O)c2ccc(C)cc2)cc1`, the z-score is 0.249.

As for `NCCCCCCNC(=O)[C@H]1C[C@H]2C(=O)NCC(=O)N2[C@H]1c1cccc(OCCO)c1`, the z-score stood at 0.535.

`COc1ccc(CCN2C(=O)[C@@]3(Cc4ccccc42)c2ccccc2C(=O)N(Cc2ccccc2Cl)[C@H]3c2ccc(CO)cc2)cc1` had a z-score of 0.256.

Turning to `C=CC[C@@H](OC(=O)Nc1ccc(OC)cc1)c1ccc(O)c2ccccc12`, the z-score is -2.18.

For the compound `CC(C)C[C@@H]1NC(=O)[C@@H]2C[C@H](C(=O)NCCCCCC[N+](C)(C)C)[C@H](c3ccc(O)cc3)N2C1=O`, the z-score is -0.39.

For `O=C1C=CC(=O)[C@@H]2CC(COc3ccccc3)=C3[C@@H](CCc4ccccc4)OB(O)C[C@@H]3[C@H]12`, the z-score was -2.46.

`CN(C)CCCCNC(=O)[C@H]1C[C@H]2C(=O)N[C@@H](Cc3ccccc3)C(=O)N2[C@H]1c1ccc(O)cc1` returned a z-score of -0.149.

`CCCC[C@H]1OB(O)C[C@H]2C1=C(C)C[C@H]1C(=O)N(Cc3ccccc3)C(=O)[C@H]12` registered a z-score of 0.625.

On to `C=C[C@@H](COC(C)=O)N(Cc1ccc([N+](=O)[O-])cc1)S(=O)(=O)c1ccc(Br)cc1`, for which the z-score was determined as 0.198.

With `COc1ccc([Si](C)(C)[C@@H]2[C@@H](CCn3cc([C@H](O)c4ccccc4)nn3)O[C@]3(C(=O)N(Cc4ccc(N5C(=O)c6cccc7cccc5c67)cc4)c4ccccc43)[C@H]2C)cc1`, the z-score came out at 0.209.

In turn, `CC(C)(C)OC(=O)CC[C@@]1(C(=O)NCCN2CCOCC2)N=C(c2ccc(OCCCO)cc2)O[C@@H]1c1ccccc1` gave a z-score of -0.514.

Take `O=C1O[C@@H](c2ccccc2)[C@@H](c2ccccc2)N2[C@@H](c3ccccc3OCCO)[C@]3(C(=O)Nc4ccc(C#CC5(O)CCCCCC5)cc43)[C@@H](C(=O)Nc3nc4ccccc4s3)[C@H]12`: the z-score is -1.41.

In turn, `COCCOC(=O)N1C(=O)[C@@]2(c3cc(C#CCNC(N)=O)ccc31)[C@H](c1ccc(OCCO)cc1)N1[C@H](c3ccccc3)[C@H](c3ccccc3)OC(=O)[C@H]1[C@@H]2C(=O)N1CCc2cc(OC)c(OC)cc2C1` came in with a z-score of -1.32.

Compound `CCOC(=O)C[C@H]1[C@H](OC(=O)c2ccc(C(=O)c3ccccc3)cc2)[C@@H](NC(=O)C2CCCCC2)c2cc(OCCCO)ccc2N1C(=O)c1ccccc1` registered a z-score of -0.0847.

`CC(C)=CCCC(C)=CC(O)C1C=CC2C(=O)N(c3ccccc3)C(=O)C2N1Nc1ccccc1` (stereo not drawn) displayed a z-score of -0.236.

Turning to `COC(=O)[C@@]1(Cc2ccc(OC)cc2)[C@H]2c3cc(C(=O)N4CCCC4)n(CCc4c[nH]c5cc(F)ccc45)c3C[C@H]2CN1C(=O)c1ccccc1`, the z-score was -0.662.

As for `Cc1ccc(F)cc1S(=O)(=O)N[C@@H]1CCN(Cc2ccc(-c3ccccc3)cc2)C1`, the z-score is -2.99.

The compound `COC(=O)[C@@]1(Cc2ccc(OC)cc2)[C@H]2c3cc(C(=O)N(C)C)n(Cc4c(OC)[nH]cc(C)c4=O)c3C[C@H]2CN1C(=O)c1ccccc1` returned a z-score of -1.65.

`[N-]=[N+]=Nc1ccccc1[C@H]1OC(c2ccc(OCCCO)cc2)=N[C@@]1(CCS(=O)(=O)c1ccccc1)C(=O)O`: the z-score was -0.0976.

In the case of `COC(=O)c1ccc(C(O)C2C=CC3C(=O)N(C)C(=O)C3N2NC(=O)OC(C)(C)C)o1` (stereo not drawn), the z-score worked out at 0.395.

`CC=CC(O)C1C=CC2C(=O)N(c3ccccc3)C(=O)C2N1Nc1ccc(C(C)C)cc1` (stereo not drawn): the z-score was -1.08.

Take `O=C1C[C@@](C(=O)NC2CC2)(c2ccc([N+](=O)[O-])cc2)[C@@H](c2ccc(CO)cc2)N1CC12CC3CC(CC(C3)C1)C2`: the z-score was -0.214.

Turning to `COc1ccc(C(O)C2C=CC3C(=O)N(C)C(=O)C3N2Nc2ccccc2)cc1OCc1ccccc1` (stereo not drawn), the z-score was 0.0666.

In turn, `[N-]=[N+]=NCc1ccccc1C[C@@]1(C(=O)N2CCOCC2)N=C(c2ccc(OCCCO)cc2)O[C@@H]1c1ccccc1CN=[N+]=[N-]` came in with a z-score of -1.15.
